26 compounds from PubChem BioAssay (Tox21) can be followed below.

Results filed as inconclusive are left out. Where a call stands in place of a potency, no number is given. The source made the active and inactive calls. The call rests on the fitted dose curve.

The target in this assay is Acetylcholinesterase (Homo sapiens) (UniProt P22303). Description: Acetylcholinesterase (AChE) small molecule antagonists: colormetric cell-based qHTS assay (AID 1347395). Further: nearly all actives have a fitted effect of over 30% in size. The following applies: SH-SY5Y cells AChE activity, colorimetric (Ellman); series mostly up to 115 µM. A digest of the protocol: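 Endogenous AChE of human neuroblastoma SH-SY5Y cells was measured with an Ellman-type DTNB/acetylthiocholine mix. Compound pretreatment lasted 30 min at 37 C; substrate reaction ran 90 min at 37 C.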
Chain of Acetylcholinesterase (Homo sapiens) (P22303 whole entry, looked up): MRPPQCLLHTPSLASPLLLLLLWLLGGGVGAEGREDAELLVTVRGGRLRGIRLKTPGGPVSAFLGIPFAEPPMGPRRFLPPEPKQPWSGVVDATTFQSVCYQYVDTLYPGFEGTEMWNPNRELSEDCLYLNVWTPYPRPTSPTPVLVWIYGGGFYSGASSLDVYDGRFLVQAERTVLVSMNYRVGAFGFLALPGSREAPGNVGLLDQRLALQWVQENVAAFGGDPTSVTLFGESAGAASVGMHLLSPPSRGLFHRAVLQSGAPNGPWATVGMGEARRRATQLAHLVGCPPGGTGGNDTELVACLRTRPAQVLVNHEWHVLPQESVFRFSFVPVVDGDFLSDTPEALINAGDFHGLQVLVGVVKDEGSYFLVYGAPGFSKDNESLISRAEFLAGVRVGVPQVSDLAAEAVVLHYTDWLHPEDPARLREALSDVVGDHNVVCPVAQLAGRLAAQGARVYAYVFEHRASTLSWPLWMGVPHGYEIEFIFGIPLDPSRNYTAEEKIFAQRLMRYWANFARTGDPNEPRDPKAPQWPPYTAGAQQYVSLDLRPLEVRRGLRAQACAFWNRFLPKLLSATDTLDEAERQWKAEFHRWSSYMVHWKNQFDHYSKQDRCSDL
Turning to `CCC(CO)(CO)[N+](=O)[O-]`, the Potency result was “inactive”.
`c1ccc2c(c1)ccc1c3ccccc3ccc21`: the Potency result is “inactive”.
Take `CCSCC`: the Potency result is “inactive”.
Regarding `Nc1ccc(C(=O)NCC(=O)O)cc1`, the Potency entry is “inactive”.
Consider `C=CCN1CCc2nc(N)sc2CC1`, for which the Potency result is “inactive”.
On the same count and under the same terms, with `CCC(C)CCCC(C)(C)O` (stereo unspecified) the entry was “inactive”; with `Cc1ccc(N(CCO)CCO)cc1`, “inactive”.
Still for that read-out and setting: as for `CCOC(=O)C(C)Oc1ccc(Oc2nc3ccc(Cl)cc3o2)cc1` (stereo unspecified), the entry is “inactive”; as for `Clc1ccccc1-c1nc(-c2ccncc2)no1`, “inactive”; as for `CCC(C(=O)OCCOCCN(CC)CC)c1ccccc1` (stereo unspecified), “inactive”.
As to `COc1ccc(-c2coc3cc(O)ccc3c2=O)cc1`, the Potency entry is “inactive”.
In the case of `NCC(=O)O`, the activity, negative = inhibition was 0.505% [at 23.6 µM] (inactive).
For `CC/C=C\CCOC(=O)C(C)C`, the Potency result is “inactive”.
For `CC(C)C(=O)O`, the Potency result is “inactive”.
For the compound `NCC1CCCC(CN)C1` (stereo unspecified), the Potency entry was “inactive”.
With `CC(C)(O)Cc1ccccc1`, the Potency entry is “inactive”.
`CCN(CC)C(=O)N(CC)CC`: the Potency result was “inactive”.
On to `C=C(C)C(=O)OCCCCCCCCCCOC(=O)C(=C)C`, for which the Potency entry is “inactive”.
Consider `C#CC(O)CCCCC` (stereo unspecified), for which the Potency entry was “inactive”.
Still for that read-out and setting: as for `O=C1NC(=O)c2cc([N+](=O)[O-])ccc21`, the entry is “inactive”.
For the compound `COc1cc(C(C)C)ccc1C`, the activity, negative = inhibition was 0.291% [at 23.6 µM] (inactive).
Turning to `COC(=O)C1=C(C)NC(C)=C(C(=O)OC(C)C)C1c1cccc2nonc12` (stereo unspecified), the Potency result was “inactive”.
For `Cc1occc1C(=O)Nc1ccc(C(=O)N2CCC(F)(F)/C(=C\C(=O)N3CCC(N4CCCCC4)CC3)c3ccccc32)cc1`, the Potency entry was “inactive”.
For the compound `NC1CCN(c2nc3c(cc2F)c(=O)c(C(=O)O)cn3-c2ccc(F)cc2F)C1` (stereo unspecified), the Potency entry was “inactive”.
As to `O=Cc1cc(O)ccc1Br`, the Potency entry was “inactive”.
Turning to `c1csc(SSc2cccs2)c1`, the Potency result is “inactive”.
